Where “and” joins values, the source holds several entries; their conditions need not be identical. Identical values can stand only once. Records with an inconclusive call do not appear. Some compounds were tested as several samples or in several runs, with calls that do not always agree. Calls of active or inactive are those of the source. Unless noted, calls come from the whole dose curve; as a rule, active = well fitted curve in the direction sought with a large enough effect; inconclusive = small, poorly fitted or top-dose-only effect, or another doubt; inactive = no such curve, though single readings can be large; an effect the other way counts as inactive or inconclusive.
Key:
[1] = Primary qHTS for small molecule stabilizers of the endoplasmic reticulum resident proteome: Secreted ER Calcium Modulated Protein (SERCaMP) assay (AID 1508630); note: % is set by controls: 0 for no effect and ±100 for the full control effect
Method in brief: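 GLuc-SERCaMP-expressing SH-SY5Y cells, pretreated 16 h with compound, are challenged with thapsigargin to empty ER calcium stores; after 4 h, coelenterazine is added directly to the medium and luminescence is imaged.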

[2] = target: Cytochrome P450 2D6 (Homo sapiens) (UniProt P10635); experiment: Cytochrome P450 family 2 subfamily D member 6 (CYP2D6) small molecule antagonists: luciferase biochemical (cell-free) qHTS assay (AID 1645840; active = well fitted curve in the direction sought with a large enough effect in the repeat runs; an effect the other way counts as inactive or inconclusive; note: nearly all actives have a fitted effect of over 55% in size; note: potency is the fitted concentration of half-maximal effect; for activity change, negative = inhibition: % is set by controls: 0 for no effect and ±100 for the full control effect)
Method in brief: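 P450-Glo luminescent screen: recombinant CYP2D6 enzyme–proluciferin substrate mix preincubated with compound 10 min at room temperature, then NADPH regeneration added for 1 h at room temperature. Detection reagent added for 20 min; luciferin light read as relative luminescence units.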

[3] = target: Cytochrome P450 2C9 (Homo sapiens) (UniProt P11712); experiment: Cytochrome P450 family 2 subfamily C member 9 (CYP2C9) small molecule antagonists: luciferase biochemical (cell-free) qHTS assay (AID 1645842; active = well fitted curve in the direction sought with a large enough effect in the repeat runs; an effect the other way counts as inactive or inconclusive; note: nearly all actives have a fitted effect of over 55% in size; note: potency is the fitted concentration of half-maximal effect; for activity change, negative = inhibition: % is set by controls: 0 for no effect and ±100 for the full control effect)
Method in brief: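 Luminescence, after 20 min with luciferin detection reagent, reflected CYP2C9 turnover during a 1 h NADPH-driven reaction at 37C. Enzyme-substrate mix contained 0.4% bovine serum albumin and was preincubated with compound 10 min at room temperature.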

[4] = target: N-terminal Xaa-Pro-Lys N-methyltransferase 1 (Homo sapiens) (UniProt Q9BV86); experiment: Confirmatory qHTS for Inhibitors of N-terminal methyltransferase 1 (NTMT1): MTaseGlo Assay (AID 1645874); note: potency is the fitted concentration of half-maximal effect; nearly all actives have a fitted effect of over 65% in size
Method in brief: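 Preincubation of NTMT1 (125 nM) plus SAM (100 uM) with test compounds lasted 15 min; methylation of 1 uM SPKRIA then proceeded 30 min in the dark at room temperature. Luciferase signal reported SAH produced.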

[5] = Primary qHTS for inhibitors of nuclear receptor binding SET domain protein 2 (NSD2) in an isogenic RCH-ACV NSD2 p.E1099K mutant (9B) (AID 1645876); note: nearly all actives have a fitted effect of over 70% in size; note: potency is the fitted concentration of half-maximal effect
[6] = Primary qHTS for inhibitors of nuclear receptor binding SET domain protein 2 (NSD2) in an RCH-ACV wild type WT cells (2C) (AID 1645877); note: nearly all actives have a fitted effect of over 70% in size; note: potency is the fitted concentration of half-maximal effect
[7] = target: Catechol O-methyltransferase (Homo sapiens) (UniProt P21964); experiment: Confirmatory Screen for Target Class Profiling of Small Molecule Inhibitors of Methyltransferases (AID 1745852; calls by dose curve; note: potency is the fitted concentration of half-maximal effect; for activity change, negative = inhibition: % is set by controls: 0 for no effect and ±100 for the full control effect); conditions: MTase-Glo luminescence, SAH detection, recombinant enzyme; measured here: COMT max response; stronger effect = lower value
[8] = target: Guanidinoacetate N-methyltransferase (Homo sapiens) (UniProt Q14353); experiment: as above; conditions: MTase-Glo luminescence, SAH detection, recombinant enzyme; activity change, negative = inhibition: at 57.3 µM (top of the series)
[9] = target: Nicotinamide N-methyltransferase (Homo sapiens) (UniProt P40261); experiment: as above; conditions: MTase-Glo luminescence, SAH detection, recombinant enzyme; measured here: NNMT max response; stronger effect = lower value
[10] = target: Phenylethanolamine N-methyltransferase (Homo sapiens) (UniProt P11086); experiment: as above; conditions: MTase-Glo luminescence, SAH detection, recombinant enzyme; measured here: PNMT max response; stronger effect = lower value
[11] = A High-Content qHTS Against Drug Library for the Identification of Small Molecules that Inhibit DYT1 Early Onset Primary Dystonia-Associated Cell Pathology (AID 1645839; calls by dose curve)
Method in brief: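 In this high-content image screen, delE TorsinA mislocalization in inducible Flp-In 293 cells is scored as %pathology, with cell count serving as the counterscreen. Compound exposure lasts 48 h under tetracycline induction in reduced-serum medium.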

Sequence of Cytochrome P450 2C9 (Homo sapiens) (P11712 whole entry, looked up): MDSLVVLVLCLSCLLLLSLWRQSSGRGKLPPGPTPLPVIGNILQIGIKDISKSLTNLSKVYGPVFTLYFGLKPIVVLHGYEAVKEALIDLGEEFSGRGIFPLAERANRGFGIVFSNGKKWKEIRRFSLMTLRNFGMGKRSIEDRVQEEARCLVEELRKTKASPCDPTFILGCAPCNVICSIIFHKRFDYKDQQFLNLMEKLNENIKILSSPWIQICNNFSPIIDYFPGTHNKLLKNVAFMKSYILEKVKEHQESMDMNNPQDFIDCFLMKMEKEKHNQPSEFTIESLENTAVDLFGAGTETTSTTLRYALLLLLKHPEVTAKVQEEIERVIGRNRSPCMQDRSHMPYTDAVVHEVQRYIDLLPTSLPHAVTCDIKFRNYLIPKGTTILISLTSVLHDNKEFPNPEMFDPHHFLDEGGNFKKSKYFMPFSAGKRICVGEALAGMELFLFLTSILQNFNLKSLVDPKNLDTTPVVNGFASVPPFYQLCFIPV
Sequence of Cytochrome P450 2D6 (Homo sapiens) (P10635 whole entry, looked up): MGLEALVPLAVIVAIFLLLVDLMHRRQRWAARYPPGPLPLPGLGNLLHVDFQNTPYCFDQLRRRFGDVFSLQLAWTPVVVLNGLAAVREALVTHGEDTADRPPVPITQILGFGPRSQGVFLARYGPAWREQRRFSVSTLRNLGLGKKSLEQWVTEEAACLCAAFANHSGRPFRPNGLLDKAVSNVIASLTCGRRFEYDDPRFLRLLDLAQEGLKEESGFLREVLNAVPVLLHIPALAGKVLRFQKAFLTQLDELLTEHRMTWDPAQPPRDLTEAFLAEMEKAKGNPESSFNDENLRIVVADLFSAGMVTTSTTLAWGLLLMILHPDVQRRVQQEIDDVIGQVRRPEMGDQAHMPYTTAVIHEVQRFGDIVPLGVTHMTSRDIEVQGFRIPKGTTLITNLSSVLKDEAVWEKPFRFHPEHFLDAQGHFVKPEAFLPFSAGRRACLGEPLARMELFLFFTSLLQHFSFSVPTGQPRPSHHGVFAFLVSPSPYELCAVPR
Sequence of Nicotinamide N-methyltransferase (Homo sapiens) (P40261 whole entry, looked up): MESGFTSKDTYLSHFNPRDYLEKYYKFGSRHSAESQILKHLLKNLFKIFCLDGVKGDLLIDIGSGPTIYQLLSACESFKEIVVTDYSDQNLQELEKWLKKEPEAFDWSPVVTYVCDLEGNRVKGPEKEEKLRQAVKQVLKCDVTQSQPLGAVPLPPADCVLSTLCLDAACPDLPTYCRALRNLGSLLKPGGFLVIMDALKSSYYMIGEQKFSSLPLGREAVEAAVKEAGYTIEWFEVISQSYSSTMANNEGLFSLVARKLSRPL
Sequence of Phenylethanolamine N-methyltransferase (Homo sapiens) (P11086 whole entry, looked up): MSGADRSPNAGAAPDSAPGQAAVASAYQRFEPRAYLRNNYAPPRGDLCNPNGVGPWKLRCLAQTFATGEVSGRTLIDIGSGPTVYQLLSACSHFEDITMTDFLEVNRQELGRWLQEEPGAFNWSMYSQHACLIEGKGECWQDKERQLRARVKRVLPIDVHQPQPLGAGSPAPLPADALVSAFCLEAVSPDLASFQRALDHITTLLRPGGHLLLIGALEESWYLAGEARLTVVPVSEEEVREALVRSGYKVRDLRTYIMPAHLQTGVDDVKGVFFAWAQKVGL
Sequence of Catechol O-methyltransferase (Homo sapiens) (P21964 whole entry, looked up): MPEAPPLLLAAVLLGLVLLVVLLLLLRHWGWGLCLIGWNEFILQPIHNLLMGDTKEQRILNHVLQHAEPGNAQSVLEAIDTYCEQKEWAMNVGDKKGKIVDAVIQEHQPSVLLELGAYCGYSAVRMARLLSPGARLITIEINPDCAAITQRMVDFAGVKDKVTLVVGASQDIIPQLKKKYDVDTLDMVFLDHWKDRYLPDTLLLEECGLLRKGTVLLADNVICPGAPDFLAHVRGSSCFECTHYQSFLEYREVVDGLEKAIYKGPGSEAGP
Sequence of N-terminal Xaa-Pro-Lys N-methyltransferase 1 (Homo sapiens) (Q9BV86 whole entry, looked up): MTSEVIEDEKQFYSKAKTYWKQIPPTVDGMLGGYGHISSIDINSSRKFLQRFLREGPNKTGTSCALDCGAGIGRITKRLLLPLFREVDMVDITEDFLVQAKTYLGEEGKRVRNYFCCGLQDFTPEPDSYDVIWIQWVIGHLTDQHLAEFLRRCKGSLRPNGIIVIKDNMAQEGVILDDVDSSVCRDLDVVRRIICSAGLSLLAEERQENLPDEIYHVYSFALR

CC1CCN(c2cc(N3CCN(C)CC3)ccc2NC(=O)c2cc(C#N)c[nH]2)CC1
Potency [1]: inactive
Potency [2]: 1.2 µM (active)

CCNC(=O)Nc1ccc(Oc2ncnc(N)c2C=NOC)cc1Cl
Potency [1]: inactive
Potency [2]: inactive
Potency [3]: inactive

c1ccc(-c2oc3ncnc(NC[C@@H]4CCCO4)c3c2-c2ccccc2)cc1
Potency [1]: inactive
Potency [2]: 10.7 µM (active)
Potency [3]: 7.56 µM (active)
Potency [4]: 8.91 µM (active)
Potency [5]: inactive
Potency [6]: inactive and 18.3 µM (active)
activity [7]: -58.1%
Potency [8]: 24.1 µM (active)
activity [9]: -46.6%
activity [10]: -56.7%

O=C(Nc1cccc2c(=O)cc(-c3nn[nH]n3)oc12)c1ccc(OCCCCc2ccccc2)cc1
Potency [1]: inactive
outcome [11]: inactive
Potency [2]: 15.5 µM (active)
Potency [3]: 7.76 µM (active)
Potency [5]: inactive

C[C@@H](N)c1ccc(C(=O)Nc2ccnc3[nH]ccc23)cc1
Potency [1]: inactive
Potency [2]: inactive
Potency [3]: inactive
Potency [5]: 9.34 µM (active)

COc1ccc2c(c1)CC[C@H]1[C@@H]2CC[C@]2(C)[C@@H](NCCCCCCN3C(=O)C=CC3=O)CC[C@H]12
Potency [1]: inactive

CCc1cc(-c2n[nH]c(C)c2-c2ccc3c(c2)OCCO3)c(O)cc1O
Potency [1]: inactive
Potency [2]: 4.25 µM (active)
Potency [3]: 0.756 µM (active)
Potency [5]: 8.33 µM (active)
Potency [6]: 7.42 µM (active)

CC(C)CNc1ccnc(NCc2csc(-c3ccccc3)n2)n1
Potency [1]: inactive
Potency [2]: 1.2 µM (active)
Potency [3]: 10.7 µM (active)
Potency [5]: 5.9 µM (active)
Potency [6]: 8.33 µM (active)
activity [7]: -9.21%
activity change, negative = inhibition [8]: -8.39%
activity [9]: -34.7%
activity [10]: -20.3%

CC(C)(O)CC(=O)NCCn1ccc2ncnc(Nc3ccc(Oc4cccc(C(F)(F)F)c4)c(Cl)c3)c21
Potency [1]: inactive
Potency [2]: 12 µM (active)
Potency [3]: 5.35 µM (active)
Potency [5]: 20.5 µM (active) and 11.8 µM (active)
Potency [6]: 20.5 µM (active) and 13.2 µM (active)

CSc1cccc(Nc2ncc3cc(-c4c(Cl)cccc4Cl)c(=O)n(C)c3n2)c1
Potency [1]: inactive
Potency [2]: inactive
Potency [3]: 4.25 µM (active)
Potency [5]: 2.06 µM (active)
Potency [6]: 2.06 µM (active)

CC(C)(C)c1nc(-c2cccc(NS(=O)(=O)c3c(F)cccc3F)c2F)c(-c2ccnc(N)n2)s1
Potency [1]: inactive
Potency [2]: inactive
Potency [3]: 6.74 µM (active)
Potency [5]: 5.9 µM (active)
Potency [6]: 4.68 µM (active)

— PubChem BioAssay (NCATS)
